Compound activity deposited in PubChem BioAssay by ICCB-Longwood Screening Facility, Harvard Medical School.
Mtb MbtI inh: MbtI salicylate synthase inhibitors, primary screen, biochemical, fluorescence intensity; AID 493033, 2011; hit rate 0.89% among 100,000; purified MbtI enzyme, fluorescence intensity read-out; P9WFX0; inhibition, % (no concentration beside the values); in the data active = inhibition mostly above about 56%, no sharp cut-off; inactive = mostly below about 77%
Mtb MenB inh: M. tuberculosis MenB inhibitors, primary screen, biochemical, absorbance; hit rate 0.43% among 100,000; inhibition, % (concentration not given with the values); MenB enzyme assay, absorbance read-out; 1,4-dihydroxy-2-naphthoyl-CoA synthase (Mycobacterium tuberculosis (strain ATCC 25618 / …; in the data active = inhibition above about 21%, passing the limit was not always enough
Target sequence (P9WNP5 whole entry, looked up): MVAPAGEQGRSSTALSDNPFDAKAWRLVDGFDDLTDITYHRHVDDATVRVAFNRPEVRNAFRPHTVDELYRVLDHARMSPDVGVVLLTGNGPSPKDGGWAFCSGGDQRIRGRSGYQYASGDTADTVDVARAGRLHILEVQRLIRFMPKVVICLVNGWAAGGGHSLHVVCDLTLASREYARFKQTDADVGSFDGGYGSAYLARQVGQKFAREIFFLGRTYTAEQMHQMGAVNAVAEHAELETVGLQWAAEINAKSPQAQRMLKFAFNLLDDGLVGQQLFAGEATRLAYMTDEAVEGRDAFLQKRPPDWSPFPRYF
PV pol inh: poliovirus RdRp elongation inhibitors, primary screen, biochemical, fluorescence polarization, total intensity; Genome polyprotein (Poliovirus type 1 (strain Mahoney)), P03300; poliovirus polymerase elongation; active compounds read low; % elongation, % (compound at 16.7 µg/mL); hit rate 0.66% among 150,000; in the data active = % elongation below about 90%
Numbers stand for hits; n = inactive; x = no result shown. The list is not random: actives were taken first. Their share in the collection is about 1.5%.

SMILES	Mtb MbtI inh	Mtb MenB inh	PV pol inh
COc1cccc(C2=NN(C(=O)c3ccccc3Cl)C(c3ccco3)C2)c1 (stereo not given)	n	n	n
O=c1c2c([nH]c3ccccc13)CCCCC2	n	34.8	n
CCn1c(CSc2ncccn2)nc2cc(C(=O)O)ccc21	n	n	n
CC(=O)Nc1ccc(S(=O)(=O)N2CCCCC2)cc1	x	n	n
CCC(C)NC(=O)C1CCC(=O)N(c2ccc(OC)cc2)C1c1ccc(OC)c(OC)c1 (stereo not given)	n	n	n
COc1ccc(OC)c(Nc2nc(Nc3cc(OC)ccc3OC)nc(N3CCC(C)CC3)n2)c1	n	n	n
Cc1ccc(CNC(=O)c2ccccc2C(=O)O)cc1	n	n	n
CC(C)CCNC(=O)CN1C(=O)CCn2nc(-c3cn(C)c4ccccc34)cc21	x	x	n
C/C(C/C(C)=C1/SC(=S)NC1=O)=C1\SC(=S)NC1=O	80.8	n	n
Cc1nn(C(C)(C)C)c(OC(=O)C(C)(C)C)c1Sc1ccccc1	x	x	n
O=C(O)COCC(=O)Nc1ccc(Oc2cccc(C(F)(F)F)c2)nc1	n	n	n
O=C(Nc1ccc2c(c1)OCCCO2)C1CCCN(C(=O)c2ccc(Cl)cc2)C1 (stereo not given)	n	n	n
COc1ccc(C(=O)n2c(=S)nc3cc(C)ccn32)cc1	x	n	79.0
O=C(C1CCCN1c1nnc(N2CCCC2=O)s1)N1CCc2ccccc2C1 (stereo not given)	n	n	n
O=C(CCN1c2ccccc2Sc2ccccc21)NC1=NCCS1	n	n	85
Cc1ccc(C)n1-c1ccccc1C(=O)O	n	x	x
O=c1cc(NCCNc2cc(=O)oc3ccccc23)c2ccccc2o1	n	n	n
CCc1ccc(NC(=O)Cn2c(=O)cc(C)c3c(C)nn(C)c32)cc1	n	n	n
COC(=O)C1C(=O)C2=C(CC1C)Nc1ccccc1NC2c1cccc(Br)c1 (stereo not given)	x	n	n
O=C1NC(=O)N(Cc2ccco2)C(=O)/C1=C\c1ccco1	n	n	n
COC(=O)C1=NNC2(c3ccc(C)cc3)C(=O)N(c3ccc(C)cc3)C(=O)C12 (stereo not given)	n	36	n
Nc1ccc2c(c1)nc(-c1ccccc1)c1cc(N)ccc12	x	n	n
CCC(C)[C@@H](CO[C@@H](Cc1ccccc1)C(=O)N[C@@H](CCS(C)(=O)=O)C(=O)OC(C)C)NC[C@@H](N)CS (stereo not given in full)	66.8	n	n
Nc1ccccc1N1C(=O)c2ccccc2C1=O	x	n	n
CCN(CC)c1nn2c(=O)c(C(=O)NCc3cccc(OC)c3OC)cnc2s1	x	x	n
SMILES	Mtb MbtI inh	Mtb MenB inh	PV pol inh
CSc1ncc(C(=O)NCc2ccco2)c(C(F)(F)F)n1	n	n	n
Cc1nn(-c2ccccc2)c(OC(=O)C(C)C)c1Sc1ccc(Cl)cc1	x	x	n
O=c1[nH][nH]c(=S)n1C1Cc2ccccc2C1	67.2	n	n
Cc1nc2c(c(C)c1CCC(=O)N1CCC(C)CC1)c(=O)n(C)c(=O)n2C	n	n	n
COc1ccc(C(=O)c2[nH]c(-c3ccc(OC)cc3)cc2-c2ccccc2)cc1	x	n	n
c1ccc(-c2nn3c(C4COc5ccccc5O4)nnc3s2)nc1 (stereo not given)	56.8	n	n
COCCn1c(C)cc(/C=N/n2c(C)nc3ccccc3c2=O)c1C	n	n	n
CCCCNC(=O)c1cc(-c2ccc(F)cc2)[nH]c1C	n	n	n
Cc1nc2c3ccccc3nc(NNC(=O)CCC(=O)N3CCN(c4cccc(Cl)c4)CC3)n2n1	x	x	n
CCOc1ccccc1NC(=O)CSc1nc2cc(OC)c(OC)cc2c2nc(CCn3c(C)nc4ccccc43)nn12	x	x	n
O=C(CCc1ccccc1)NC1CCS(=O)(=O)C1 (stereo not given)	n	n	x
CC1CCN(C(=O)c2ccc(Br)cc2)CC1	n	36	n
O=C(NC1CCCCC1)NC1CCN(S(=O)(=O)c2cccc(Cl)c2)CC1	n	n	n
NC(=S)Cc1nc2n(n1)Cc1ccccc1-2	76.9	n	83.0
CCCN(CCC)C(=O)Cn1ncc2c(=O)oc3ccccc3c21	n	n	n
CC(C)CNS(=O)(=O)c1ccc2nc(NC(=O)c3ccccn3)sc2c1	68	n	n
CCOC(=O)C1CCCN(C(=O)c2nn(-c3ccc(OC)cc3)c(=O)c3c2c2ccccc2n3C)C1 (stereo not given)	x	x	n
COc1ccccc1C1=NN(C(=S)Nc2ccccc2)C(c2ccco2)C1 (stereo not given)	72.7	n	n
CCCCNC(=O)CCCn1c(=O)c2ccccc2n(Cc2ccccc2C)c1=O	x	x	n
O=c1c2ccccc2n2c(-c3ccc(Cl)cc3)nnc2n1CCc1ccccc1	x	x	74.0
CN(CC(O)COc1ccc2oc3ccccc3c2c1)C1CCCCC1 (stereo not given)	n	x	n
CCOc1ccccc1OCc1n[nH]c(=S)n1N	n	n	n
CC(C)C(NC(=O)c1ccc(Cl)cc1)C(=O)NCC1CCCO1 (stereo not given)	n	n	n
CC1=NN(c2ccccc2)C(=O)C1(O)C1C(=O)c2ccccc2C1=O (stereo not given)	n	n	29
CCCCC1(C)N2CC3(C)CN1CC(C)(C2)C3=O (stereo not given)	n	n	n
SMILES	Mtb MbtI inh	Mtb MenB inh	PV pol inh
Cc1cc(NS(=O)(=O)c2ccc(N3C(=O)C=CC3=O)cc2)no1	93	n	n
S=C(Nc1ccc2nsnc2c1)N1CCCC1	n	n	89.0
CC/C(C)=N/Oc1nc(NC(=O)NS(=O)(=O)c2ccccc2Cl)nc(N(C)C)n1	n	n	n
CC(=O)Oc1ccc(-c2ccc(C(=O)O)cc2)cc1Cl	85	x	n
CCn1c(=S)sc2nc(C)sc21	101	n	n
Cc1ccc(S(=O)(=O)N=C2C=CC(=NS(=O)(=O)N(C)C)C=C2)cc1	n	n	n
CCc1ccc(NC(=O)COC(=O)C2CCN(c3nc4ccccc4o3)CC2)cc1	n	n	n
O=C1Nc2ccccc2-c2ccccc2N1	n	n	n
CC(Oc1ncnc2ccccc12)C(=O)Nc1cc(Cl)cc(Cl)c1 (stereo not given)	n	x	n
CCN(C(=O)CSc1nc2ccccc2nc1C)C1CCCCC1	n	x	n
CN(C)C(=O)COC(=O)c1cc2ccccc2oc1=O	n	n	n
Brc1ccc(-c2nnc(C34CC5CC(CC(C5)C3)C4)o2)cc1	n	n	n
O=c1c2c3c(sc2ncn1CCn1cnc2sc4c(c2c1=O)CCCC4)CCCC3	n	n	n
COc1cc(SC)ccc1C(=O)N(C)C1CCN(C)CC1	n	n	-3.0
CCOc1ccc(C(=O)CSc2nnc(-c3ccco3)c(-c3ccco3)n2)cc1NC(=O)CC	93.9	61.8	n
Fc1cccc(Nc2nc(Cl)nc(Cl)n2)c1	n	47.9	n
CCN(CC)S(=O)(=O)c1cccc(-n2sc3ccccc3c2=O)c1	100.4	n	n
Cn1cc(NC(=O)NCC2COc3ccccc3O2)c2ccccc2c1=O (stereo not given)	n	n	n
CC(C)Cn1cc(NC(=O)Nc2cccc(C(F)(F)F)c2)c2ccccc2c1=O	x	x	70
Fc1ccc(-c2nc3n(n2)Cc2ccccc2-3)cc1	n	n	n
Cc1c(C#N)c(NC(=O)CSc2nnc(-c3ccccc3)n2-c2ccc(Cl)cc2)n(CC2CCCO2)c1C (stereo not given)	n	n	n
O=C(Oc1ccccc1C(=S)N1CCOCC1)c1ccccc1	n	n	n
S=C(NCCc1ccccc1)NNc1nc2ccccc2o1	n	n	37
Cc1ccc(-c2nc(I)ccc2O)cc1	n	39	n
Cc1cc(=O)oc2cc(OCC(=O)O)ccc12	n	n	n
Cc1onc(-c2ccccc2)c1C(=O)OCC(=O)c1ccc2[nH]c(=O)[nH]c2c1	n	n	76
